In the supplement of paper PMC11732987, “Enantioselective OTUD7B fragment discovery through chemoproteomics screening and high-throughput optimisation” (Communications Chemistry, 2025):

Columns and labels:
Assay in all cases: log2 ratio of Biotin-Ahx-Ub-VS probe labelling (fragment/DMSO); higher = less target engagement (more negative = stronger competition), active = hit call of the paper (q ≤ 0.05, log2 ratio ≤ -1)
Conditions in all cases: compound concentration: 200 uM; treatment time: 3 h
USP42 = target: T1, USP42 (UniProt Q9H9J4)
T1 sequence (whole entry): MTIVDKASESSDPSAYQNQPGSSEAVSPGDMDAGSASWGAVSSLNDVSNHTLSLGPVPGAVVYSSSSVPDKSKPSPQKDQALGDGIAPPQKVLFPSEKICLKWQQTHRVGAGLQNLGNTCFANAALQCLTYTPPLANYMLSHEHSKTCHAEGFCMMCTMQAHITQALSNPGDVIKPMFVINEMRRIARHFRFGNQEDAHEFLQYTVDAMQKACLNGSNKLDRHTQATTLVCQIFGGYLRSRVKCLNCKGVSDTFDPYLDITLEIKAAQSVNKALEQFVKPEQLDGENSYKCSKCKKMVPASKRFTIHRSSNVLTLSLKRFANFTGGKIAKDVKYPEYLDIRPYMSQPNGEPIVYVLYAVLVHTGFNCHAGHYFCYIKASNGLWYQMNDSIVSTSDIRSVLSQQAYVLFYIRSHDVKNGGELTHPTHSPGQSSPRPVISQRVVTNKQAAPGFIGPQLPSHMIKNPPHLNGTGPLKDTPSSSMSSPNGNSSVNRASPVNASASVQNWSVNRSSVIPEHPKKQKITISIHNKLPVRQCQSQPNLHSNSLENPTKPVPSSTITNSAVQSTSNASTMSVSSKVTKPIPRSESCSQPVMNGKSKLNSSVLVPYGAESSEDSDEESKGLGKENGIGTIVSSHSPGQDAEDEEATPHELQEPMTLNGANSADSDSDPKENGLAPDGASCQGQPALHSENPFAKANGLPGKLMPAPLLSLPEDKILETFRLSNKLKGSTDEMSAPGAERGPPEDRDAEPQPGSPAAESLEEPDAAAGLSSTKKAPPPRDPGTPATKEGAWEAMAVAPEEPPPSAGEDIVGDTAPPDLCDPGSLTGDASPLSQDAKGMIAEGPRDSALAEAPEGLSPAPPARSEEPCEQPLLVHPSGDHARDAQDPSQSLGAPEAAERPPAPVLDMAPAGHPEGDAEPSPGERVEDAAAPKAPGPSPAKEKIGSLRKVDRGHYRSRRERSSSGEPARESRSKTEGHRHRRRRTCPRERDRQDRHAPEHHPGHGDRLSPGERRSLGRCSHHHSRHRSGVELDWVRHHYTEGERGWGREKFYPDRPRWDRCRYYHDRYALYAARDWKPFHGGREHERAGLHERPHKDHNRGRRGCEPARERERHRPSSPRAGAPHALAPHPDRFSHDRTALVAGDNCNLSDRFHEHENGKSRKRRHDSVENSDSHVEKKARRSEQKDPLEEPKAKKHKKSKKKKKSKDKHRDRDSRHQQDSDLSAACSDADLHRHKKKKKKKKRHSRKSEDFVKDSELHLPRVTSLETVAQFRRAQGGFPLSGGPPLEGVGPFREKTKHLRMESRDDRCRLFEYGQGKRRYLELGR
In short: (§1)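 Global-median-normalised Spectronaut label-free quantities were compared by unpaired t-test, and values are average log2 ratios of fragment over vehicle. Only proteins with ≥2 unique peptides were used. HEK293T lysate (495 µg per sample) was treated in triplicate with fragment at 200 µM or vehicle for 3 h and then with Biotin-Ahx-Ub-VS at 0.5 µM final for 1 h. Labelled DUBs were then NeutrAvidin-enriched, digested with LysC and trypsin, and run by diaPASEF LC-MS/MS.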

USP46 = USP46 (UniProt P62068)
In short: as §1

USP47 = target: T2, USP47 (UniProt Q96K76)
T2 sequence (whole entry): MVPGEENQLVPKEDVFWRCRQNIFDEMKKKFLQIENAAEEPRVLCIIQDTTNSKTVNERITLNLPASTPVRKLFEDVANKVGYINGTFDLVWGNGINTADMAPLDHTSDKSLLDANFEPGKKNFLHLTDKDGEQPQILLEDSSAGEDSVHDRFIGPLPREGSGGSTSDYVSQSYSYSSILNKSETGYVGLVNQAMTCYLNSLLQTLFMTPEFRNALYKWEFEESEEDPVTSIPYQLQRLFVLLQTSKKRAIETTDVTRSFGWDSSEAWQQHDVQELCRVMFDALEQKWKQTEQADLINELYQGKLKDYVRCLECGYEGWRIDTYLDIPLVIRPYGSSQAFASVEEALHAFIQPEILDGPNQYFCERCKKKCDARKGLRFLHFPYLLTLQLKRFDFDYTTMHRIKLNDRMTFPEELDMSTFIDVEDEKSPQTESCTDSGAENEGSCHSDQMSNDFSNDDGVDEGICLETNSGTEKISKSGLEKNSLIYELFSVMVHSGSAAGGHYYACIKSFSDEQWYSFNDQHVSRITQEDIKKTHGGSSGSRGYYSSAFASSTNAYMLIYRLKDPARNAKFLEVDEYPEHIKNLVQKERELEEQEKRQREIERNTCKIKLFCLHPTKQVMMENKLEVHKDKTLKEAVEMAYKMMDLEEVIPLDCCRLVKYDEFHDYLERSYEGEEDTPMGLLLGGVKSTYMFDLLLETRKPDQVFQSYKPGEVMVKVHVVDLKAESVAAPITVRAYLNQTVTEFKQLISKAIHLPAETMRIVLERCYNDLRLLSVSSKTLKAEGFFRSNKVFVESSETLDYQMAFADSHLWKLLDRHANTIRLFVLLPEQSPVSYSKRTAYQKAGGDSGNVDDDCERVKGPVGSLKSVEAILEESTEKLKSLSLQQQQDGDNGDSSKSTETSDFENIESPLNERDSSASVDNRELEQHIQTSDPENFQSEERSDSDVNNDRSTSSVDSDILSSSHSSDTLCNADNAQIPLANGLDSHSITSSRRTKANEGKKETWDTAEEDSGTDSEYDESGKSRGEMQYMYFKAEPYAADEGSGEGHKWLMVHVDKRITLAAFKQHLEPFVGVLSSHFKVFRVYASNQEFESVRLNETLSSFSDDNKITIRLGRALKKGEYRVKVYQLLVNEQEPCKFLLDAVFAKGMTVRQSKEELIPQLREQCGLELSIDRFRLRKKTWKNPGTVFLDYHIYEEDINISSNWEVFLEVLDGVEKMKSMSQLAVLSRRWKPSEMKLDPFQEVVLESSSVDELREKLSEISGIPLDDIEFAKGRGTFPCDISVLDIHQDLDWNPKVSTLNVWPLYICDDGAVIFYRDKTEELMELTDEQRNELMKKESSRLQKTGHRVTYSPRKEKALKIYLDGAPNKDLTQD
In short: as §1

USP48 = target: T3, USP48 (UniProt Q86UV5)
T3 sequence (whole entry): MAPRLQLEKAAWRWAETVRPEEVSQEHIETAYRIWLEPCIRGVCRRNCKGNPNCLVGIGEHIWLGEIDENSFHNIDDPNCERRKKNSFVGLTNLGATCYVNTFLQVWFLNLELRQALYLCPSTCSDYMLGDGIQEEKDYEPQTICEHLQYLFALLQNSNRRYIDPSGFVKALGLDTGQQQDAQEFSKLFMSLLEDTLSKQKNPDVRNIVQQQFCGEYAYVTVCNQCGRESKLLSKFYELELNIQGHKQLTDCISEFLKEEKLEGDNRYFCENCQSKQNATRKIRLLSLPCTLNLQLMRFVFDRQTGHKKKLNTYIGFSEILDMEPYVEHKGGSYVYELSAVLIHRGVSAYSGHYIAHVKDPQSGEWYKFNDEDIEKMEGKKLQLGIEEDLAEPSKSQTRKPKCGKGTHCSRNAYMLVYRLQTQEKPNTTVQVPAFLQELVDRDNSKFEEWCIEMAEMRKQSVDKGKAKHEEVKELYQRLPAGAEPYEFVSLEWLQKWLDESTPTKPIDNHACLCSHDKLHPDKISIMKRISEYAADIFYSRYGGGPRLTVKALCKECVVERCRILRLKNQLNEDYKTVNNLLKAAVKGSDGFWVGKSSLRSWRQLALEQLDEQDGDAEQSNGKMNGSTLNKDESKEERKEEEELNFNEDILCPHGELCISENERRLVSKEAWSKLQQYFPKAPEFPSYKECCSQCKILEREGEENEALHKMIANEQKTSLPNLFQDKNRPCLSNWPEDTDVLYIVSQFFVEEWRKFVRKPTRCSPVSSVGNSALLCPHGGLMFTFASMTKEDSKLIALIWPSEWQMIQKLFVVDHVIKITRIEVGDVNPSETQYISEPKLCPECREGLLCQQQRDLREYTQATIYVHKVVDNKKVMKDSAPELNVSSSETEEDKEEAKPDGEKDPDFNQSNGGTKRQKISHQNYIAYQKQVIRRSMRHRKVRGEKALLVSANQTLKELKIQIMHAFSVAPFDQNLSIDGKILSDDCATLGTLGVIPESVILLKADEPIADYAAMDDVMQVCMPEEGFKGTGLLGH
In short: as §1

USP5 = target: T4, USP5 (UniProt P45974)
T4 sequence (whole entry): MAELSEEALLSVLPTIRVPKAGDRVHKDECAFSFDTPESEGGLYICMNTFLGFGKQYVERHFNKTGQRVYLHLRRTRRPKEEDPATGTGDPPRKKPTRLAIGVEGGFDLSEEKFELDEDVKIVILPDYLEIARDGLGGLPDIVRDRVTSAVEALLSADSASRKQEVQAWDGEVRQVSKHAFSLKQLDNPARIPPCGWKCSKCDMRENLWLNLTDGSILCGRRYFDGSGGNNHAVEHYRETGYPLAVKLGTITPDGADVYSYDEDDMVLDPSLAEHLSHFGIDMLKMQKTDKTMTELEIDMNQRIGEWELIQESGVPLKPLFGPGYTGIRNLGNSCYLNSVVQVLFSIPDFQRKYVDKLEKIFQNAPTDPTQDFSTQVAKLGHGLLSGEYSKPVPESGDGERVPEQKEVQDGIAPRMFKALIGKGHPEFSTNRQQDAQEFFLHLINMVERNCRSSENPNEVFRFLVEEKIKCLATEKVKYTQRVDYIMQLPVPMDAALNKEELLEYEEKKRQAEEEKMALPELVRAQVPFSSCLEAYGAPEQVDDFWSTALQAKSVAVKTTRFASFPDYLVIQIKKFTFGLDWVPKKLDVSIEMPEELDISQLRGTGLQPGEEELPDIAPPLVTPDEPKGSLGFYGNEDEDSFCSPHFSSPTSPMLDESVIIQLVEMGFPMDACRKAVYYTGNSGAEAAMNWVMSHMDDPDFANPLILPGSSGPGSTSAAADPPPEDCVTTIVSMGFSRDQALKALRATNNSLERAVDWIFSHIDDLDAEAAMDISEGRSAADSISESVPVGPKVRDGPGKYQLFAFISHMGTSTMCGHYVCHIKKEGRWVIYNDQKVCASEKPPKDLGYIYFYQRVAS
In short: as §1

USP54 = USP54 (UniProt Q70EL1)
In short: as §1

USP7 = USP7 (UniProt Q93009)
In short: as §1

USP8 = target: T5, USP8 (UniProt P40818)
T5 sequence (whole entry): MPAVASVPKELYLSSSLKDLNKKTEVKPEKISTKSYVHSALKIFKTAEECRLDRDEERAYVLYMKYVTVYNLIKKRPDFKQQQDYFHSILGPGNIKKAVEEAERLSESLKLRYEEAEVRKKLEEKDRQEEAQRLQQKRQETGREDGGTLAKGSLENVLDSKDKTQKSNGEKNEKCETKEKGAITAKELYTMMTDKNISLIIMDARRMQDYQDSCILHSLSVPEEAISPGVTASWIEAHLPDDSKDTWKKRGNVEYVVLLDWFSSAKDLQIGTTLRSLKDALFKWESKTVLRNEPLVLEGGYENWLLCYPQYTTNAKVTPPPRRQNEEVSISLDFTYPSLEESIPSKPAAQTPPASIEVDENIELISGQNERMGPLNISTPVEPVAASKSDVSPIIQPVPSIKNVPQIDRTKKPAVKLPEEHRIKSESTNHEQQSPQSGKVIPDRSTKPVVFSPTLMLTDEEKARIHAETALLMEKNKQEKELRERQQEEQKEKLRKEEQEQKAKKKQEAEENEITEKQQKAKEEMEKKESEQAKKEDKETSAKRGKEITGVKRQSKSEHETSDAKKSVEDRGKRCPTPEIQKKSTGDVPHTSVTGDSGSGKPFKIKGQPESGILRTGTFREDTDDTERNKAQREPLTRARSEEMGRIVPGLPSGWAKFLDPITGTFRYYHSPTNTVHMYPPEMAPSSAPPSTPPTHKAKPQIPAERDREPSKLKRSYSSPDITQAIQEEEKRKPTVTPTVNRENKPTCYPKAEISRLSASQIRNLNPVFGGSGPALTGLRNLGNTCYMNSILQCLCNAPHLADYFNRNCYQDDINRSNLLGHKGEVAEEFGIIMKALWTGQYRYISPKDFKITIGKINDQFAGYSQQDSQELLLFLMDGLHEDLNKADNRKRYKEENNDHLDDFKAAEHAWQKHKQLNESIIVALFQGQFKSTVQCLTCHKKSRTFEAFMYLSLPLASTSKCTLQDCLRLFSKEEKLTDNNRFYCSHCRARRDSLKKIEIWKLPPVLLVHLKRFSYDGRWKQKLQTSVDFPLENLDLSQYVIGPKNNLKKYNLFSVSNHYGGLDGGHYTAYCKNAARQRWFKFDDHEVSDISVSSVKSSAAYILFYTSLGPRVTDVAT
In short: as §1

USP9X = USP9X (UniProt Q93008)
In short: as §1

UniProt O00487 = target: UniProt O00487
In short: as §1

Measured: log2 ratio of Biotin-Ahx-Ub-VS probe labelling

USP46, sequence (P62068 whole entry): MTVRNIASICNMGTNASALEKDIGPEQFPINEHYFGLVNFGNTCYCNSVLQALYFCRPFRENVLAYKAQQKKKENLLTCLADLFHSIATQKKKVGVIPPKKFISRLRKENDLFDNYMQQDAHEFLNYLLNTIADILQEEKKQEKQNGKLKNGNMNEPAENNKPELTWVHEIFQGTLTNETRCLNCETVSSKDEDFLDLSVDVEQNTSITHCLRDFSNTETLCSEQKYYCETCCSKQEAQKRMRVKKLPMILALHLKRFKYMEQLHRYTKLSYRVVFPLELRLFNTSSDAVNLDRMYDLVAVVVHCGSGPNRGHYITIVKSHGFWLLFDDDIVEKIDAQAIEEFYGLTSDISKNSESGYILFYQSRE
USP54, sequence (Q70EL1 whole entry): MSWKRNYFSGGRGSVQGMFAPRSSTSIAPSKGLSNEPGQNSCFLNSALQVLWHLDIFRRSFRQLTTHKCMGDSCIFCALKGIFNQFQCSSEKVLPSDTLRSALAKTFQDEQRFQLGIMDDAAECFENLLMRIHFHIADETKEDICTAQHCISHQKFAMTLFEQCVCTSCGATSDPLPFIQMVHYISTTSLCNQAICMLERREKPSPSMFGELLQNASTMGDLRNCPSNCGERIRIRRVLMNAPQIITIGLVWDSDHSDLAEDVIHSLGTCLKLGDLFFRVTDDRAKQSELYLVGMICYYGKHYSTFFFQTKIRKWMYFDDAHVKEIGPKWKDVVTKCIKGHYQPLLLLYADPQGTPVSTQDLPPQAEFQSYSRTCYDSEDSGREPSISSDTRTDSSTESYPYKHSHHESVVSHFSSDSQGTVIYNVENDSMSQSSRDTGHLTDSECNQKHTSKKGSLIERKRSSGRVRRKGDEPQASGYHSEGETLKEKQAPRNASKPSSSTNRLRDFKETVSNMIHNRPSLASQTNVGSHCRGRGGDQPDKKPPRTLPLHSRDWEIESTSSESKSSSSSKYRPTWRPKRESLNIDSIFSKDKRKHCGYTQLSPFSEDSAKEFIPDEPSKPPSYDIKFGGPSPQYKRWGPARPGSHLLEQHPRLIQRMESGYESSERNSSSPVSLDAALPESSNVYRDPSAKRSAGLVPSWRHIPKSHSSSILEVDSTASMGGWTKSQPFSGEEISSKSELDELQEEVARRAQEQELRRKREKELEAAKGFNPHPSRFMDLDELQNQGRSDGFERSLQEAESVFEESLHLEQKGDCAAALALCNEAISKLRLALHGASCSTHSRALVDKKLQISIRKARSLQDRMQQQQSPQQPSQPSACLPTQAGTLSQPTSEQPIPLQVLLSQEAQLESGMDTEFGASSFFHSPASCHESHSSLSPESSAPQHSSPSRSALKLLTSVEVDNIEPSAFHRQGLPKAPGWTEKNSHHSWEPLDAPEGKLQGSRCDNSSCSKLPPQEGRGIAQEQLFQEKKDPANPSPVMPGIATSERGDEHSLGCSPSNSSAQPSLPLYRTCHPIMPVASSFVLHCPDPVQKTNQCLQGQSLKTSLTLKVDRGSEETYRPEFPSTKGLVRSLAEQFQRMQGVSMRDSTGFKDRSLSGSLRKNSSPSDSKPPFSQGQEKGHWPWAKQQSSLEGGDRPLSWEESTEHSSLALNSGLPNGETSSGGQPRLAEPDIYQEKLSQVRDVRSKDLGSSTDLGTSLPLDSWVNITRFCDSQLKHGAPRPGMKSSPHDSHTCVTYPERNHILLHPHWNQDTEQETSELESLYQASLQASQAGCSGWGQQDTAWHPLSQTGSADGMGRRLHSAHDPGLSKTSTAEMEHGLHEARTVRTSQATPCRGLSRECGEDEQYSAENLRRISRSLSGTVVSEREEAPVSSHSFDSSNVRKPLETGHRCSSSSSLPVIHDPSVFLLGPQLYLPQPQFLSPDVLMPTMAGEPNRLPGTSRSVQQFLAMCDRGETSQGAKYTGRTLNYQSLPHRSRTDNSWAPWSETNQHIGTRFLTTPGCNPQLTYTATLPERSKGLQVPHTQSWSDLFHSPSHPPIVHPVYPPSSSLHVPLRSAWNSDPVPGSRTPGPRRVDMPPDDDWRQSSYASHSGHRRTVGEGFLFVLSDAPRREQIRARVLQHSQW
USP9X, sequence (Q93008 whole entry): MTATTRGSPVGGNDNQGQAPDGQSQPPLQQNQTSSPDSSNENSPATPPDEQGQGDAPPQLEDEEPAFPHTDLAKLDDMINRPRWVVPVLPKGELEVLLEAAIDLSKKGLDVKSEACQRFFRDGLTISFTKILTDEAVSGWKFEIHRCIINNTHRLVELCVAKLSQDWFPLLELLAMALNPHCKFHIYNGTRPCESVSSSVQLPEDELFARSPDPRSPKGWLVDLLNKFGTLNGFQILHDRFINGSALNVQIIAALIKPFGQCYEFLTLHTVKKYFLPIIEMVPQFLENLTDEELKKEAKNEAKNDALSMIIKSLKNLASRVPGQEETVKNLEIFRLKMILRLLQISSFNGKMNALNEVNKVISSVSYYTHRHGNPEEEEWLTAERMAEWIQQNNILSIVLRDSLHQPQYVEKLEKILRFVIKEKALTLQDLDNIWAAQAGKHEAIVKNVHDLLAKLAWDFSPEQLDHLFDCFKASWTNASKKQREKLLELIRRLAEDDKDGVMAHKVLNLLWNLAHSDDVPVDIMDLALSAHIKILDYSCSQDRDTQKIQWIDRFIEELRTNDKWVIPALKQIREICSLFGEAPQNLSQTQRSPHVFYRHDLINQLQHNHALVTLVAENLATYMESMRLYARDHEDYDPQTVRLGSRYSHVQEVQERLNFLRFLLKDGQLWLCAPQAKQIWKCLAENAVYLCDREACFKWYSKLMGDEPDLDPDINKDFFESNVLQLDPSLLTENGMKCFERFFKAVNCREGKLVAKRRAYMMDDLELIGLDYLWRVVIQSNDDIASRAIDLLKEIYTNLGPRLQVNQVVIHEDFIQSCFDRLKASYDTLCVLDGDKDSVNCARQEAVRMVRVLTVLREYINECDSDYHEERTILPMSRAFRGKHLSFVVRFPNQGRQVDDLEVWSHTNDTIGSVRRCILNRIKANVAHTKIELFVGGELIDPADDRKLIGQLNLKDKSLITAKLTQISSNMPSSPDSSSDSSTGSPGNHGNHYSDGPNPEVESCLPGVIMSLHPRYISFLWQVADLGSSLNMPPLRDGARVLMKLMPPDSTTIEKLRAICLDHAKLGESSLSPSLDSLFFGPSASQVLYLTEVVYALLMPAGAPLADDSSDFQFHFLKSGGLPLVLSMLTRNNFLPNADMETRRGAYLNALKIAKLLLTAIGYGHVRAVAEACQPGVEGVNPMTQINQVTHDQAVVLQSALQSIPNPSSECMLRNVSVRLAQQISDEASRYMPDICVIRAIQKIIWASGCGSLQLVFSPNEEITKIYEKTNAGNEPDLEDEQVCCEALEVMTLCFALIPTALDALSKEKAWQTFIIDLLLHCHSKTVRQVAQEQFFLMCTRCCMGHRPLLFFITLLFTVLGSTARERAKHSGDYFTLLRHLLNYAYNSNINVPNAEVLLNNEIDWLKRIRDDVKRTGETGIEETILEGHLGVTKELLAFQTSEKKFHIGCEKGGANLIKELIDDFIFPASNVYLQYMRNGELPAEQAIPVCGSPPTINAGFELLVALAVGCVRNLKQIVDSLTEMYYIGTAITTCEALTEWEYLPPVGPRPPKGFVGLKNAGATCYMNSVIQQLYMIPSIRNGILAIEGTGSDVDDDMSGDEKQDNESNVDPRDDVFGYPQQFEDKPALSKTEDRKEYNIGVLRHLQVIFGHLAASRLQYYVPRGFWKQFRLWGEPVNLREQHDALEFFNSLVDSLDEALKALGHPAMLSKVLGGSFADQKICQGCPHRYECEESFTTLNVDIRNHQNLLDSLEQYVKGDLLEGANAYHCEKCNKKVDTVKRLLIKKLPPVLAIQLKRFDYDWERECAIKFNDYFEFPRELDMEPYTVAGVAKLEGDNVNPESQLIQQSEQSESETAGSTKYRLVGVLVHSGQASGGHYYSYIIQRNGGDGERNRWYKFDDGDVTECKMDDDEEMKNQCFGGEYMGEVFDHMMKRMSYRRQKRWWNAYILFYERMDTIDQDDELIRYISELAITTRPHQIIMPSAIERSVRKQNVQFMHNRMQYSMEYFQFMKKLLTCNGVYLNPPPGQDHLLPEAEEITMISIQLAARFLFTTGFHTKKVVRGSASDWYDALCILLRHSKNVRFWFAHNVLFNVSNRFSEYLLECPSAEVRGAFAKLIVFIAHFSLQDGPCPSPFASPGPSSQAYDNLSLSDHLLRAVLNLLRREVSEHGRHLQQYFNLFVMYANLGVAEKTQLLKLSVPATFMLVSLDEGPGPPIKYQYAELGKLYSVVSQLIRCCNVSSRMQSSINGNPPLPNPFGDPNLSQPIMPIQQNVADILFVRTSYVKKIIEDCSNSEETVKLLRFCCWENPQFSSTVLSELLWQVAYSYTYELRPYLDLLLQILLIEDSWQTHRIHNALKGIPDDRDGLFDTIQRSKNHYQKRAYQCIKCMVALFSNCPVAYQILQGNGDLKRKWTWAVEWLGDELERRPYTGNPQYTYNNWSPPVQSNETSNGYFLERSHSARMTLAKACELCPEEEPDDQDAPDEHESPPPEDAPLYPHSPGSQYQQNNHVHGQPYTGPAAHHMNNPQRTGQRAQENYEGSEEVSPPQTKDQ
UniProt O00487, sequence (O00487 whole entry): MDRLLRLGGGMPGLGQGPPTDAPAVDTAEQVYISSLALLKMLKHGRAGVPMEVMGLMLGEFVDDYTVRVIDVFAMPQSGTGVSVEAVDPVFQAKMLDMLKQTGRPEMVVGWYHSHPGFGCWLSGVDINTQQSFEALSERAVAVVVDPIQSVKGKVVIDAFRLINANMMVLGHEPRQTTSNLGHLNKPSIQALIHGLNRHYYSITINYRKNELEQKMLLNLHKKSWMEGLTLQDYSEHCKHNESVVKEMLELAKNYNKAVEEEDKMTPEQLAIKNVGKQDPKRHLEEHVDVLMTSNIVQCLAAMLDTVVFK

O=C(CCl)NC1CCCCNC1=O (stereo not given)
inactive: USP42 0.0716 | USP46 -0.113 | USP47 -0.161 | USP48 -0.154 | USP5 -0.327 | USP54 0.114 | USP7 -0.264 | USP8 -0.134 | USP9X -0.297 | UniProt O00487 -0.13

Cc1cccc(C)c1NC(=O)CCl
inactive: USP42 -0.0226 | USP46 -0.0272 | USP47 0.139 | USP48 -0.538 | USP5 -0.194 | USP54 0.412 | USP7 -0.264 | USP8 -0.461 | USP9X -0.187 | UniProt O00487 -0.00227

N#Cc1ccc(Cl)cc1NC(=O)CCl
inactive: USP42 -0.385 | USP46 0.0423 | USP47 -0.413 | USP48 -0.305 | USP5 -0.153 | USP54 -0.514 | USP7 -0.47 | USP8 -0.0467 | USP9X -0.0196 | UniProt O00487 0.0781

O=C(CCl)N1CCCCC12CCOCC2
inactive: USP42 -0.368 | USP46 -0.278 | USP47 -0.146 | USP48 -0.525 | USP5 -0.258 | USP54 0.442 | USP7 -0.511 | USP8 -0.237 | USP9X -0.584 | UniProt O00487 -0.282

O=C(CCl)Nc1cccc2ncccc12
inactive: USP42 0.41 | USP46 0.096 | USP47 0.325 | USP48 -0.121 | USP5 0.466 | USP54 -0.107 | USP7 -0.116 | USP8 -0.176 | USP9X -0.112 | UniProt O00487 0.0189
